# Experimental data: paper PMC4336329 (PLoS ONE, 2015)
# Screen size: about 310,000 compounds; about 14,000 (4.5%) showed an effect of 50% or more. The effect is printed as a negative number. The sample holds strong results, similar compounds and a random draw of the others, so the mix is not that of the screen.
# Biological target: human ether-à-go-go-related gene (hERG) potassium channel (human, UniProt Q12809)
# Assay: primary screen, population patch clamp on CHO cells stably expressing hERG; higher = less effect of the substance
# 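Also: peak tail current of the secondary pulse compared with the same well before compound.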
# Sequence of human ether-à-go-go-related gene (hERG) potassium channel (Q12809 whole entry, looked up): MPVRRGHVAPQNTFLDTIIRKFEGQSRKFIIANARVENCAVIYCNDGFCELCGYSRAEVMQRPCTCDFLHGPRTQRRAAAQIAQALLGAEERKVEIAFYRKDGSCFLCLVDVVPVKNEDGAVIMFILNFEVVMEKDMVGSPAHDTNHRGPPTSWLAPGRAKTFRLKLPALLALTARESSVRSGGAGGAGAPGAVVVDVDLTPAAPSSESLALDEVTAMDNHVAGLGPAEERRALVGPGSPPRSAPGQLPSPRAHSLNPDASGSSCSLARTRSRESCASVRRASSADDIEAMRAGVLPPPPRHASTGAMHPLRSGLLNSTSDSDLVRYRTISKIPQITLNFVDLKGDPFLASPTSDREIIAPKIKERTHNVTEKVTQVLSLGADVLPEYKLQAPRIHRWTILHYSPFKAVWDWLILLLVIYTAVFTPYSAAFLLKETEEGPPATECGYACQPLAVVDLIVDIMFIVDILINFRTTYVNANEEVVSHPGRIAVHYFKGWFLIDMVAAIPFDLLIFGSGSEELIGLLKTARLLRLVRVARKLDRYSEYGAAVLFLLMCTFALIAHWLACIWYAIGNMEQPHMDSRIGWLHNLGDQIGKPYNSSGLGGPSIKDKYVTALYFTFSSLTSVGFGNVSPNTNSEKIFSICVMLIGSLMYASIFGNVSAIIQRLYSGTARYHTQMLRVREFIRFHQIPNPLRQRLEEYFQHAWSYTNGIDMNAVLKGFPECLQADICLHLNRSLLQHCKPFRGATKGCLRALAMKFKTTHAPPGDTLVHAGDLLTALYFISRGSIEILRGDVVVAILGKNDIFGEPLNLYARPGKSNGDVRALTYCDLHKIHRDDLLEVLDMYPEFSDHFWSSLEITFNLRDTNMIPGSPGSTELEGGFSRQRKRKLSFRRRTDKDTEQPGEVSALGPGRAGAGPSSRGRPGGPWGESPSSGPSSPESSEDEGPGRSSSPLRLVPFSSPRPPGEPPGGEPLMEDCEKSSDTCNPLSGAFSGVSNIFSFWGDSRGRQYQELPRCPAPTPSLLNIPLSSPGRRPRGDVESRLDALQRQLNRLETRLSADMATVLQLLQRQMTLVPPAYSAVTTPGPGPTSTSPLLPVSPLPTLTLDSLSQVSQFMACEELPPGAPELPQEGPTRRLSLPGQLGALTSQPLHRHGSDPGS
row,SMILES,"hERG current change (%, negative = inhibition) at 10uM [%]"
1,Cn1c(SCC(=O)c2ccccc2)nnc1-c1ccc(O)cc1,-11.2
2,Cc1cc(NCCC(C)C)n2nc(C)c(-c3ccccc3)c2n1,1.03
3,Cc1ccc(C)c(NC(=O)COC(=O)c2cccc3c2C(=O)c2ccccc2C3=O)c1,-14.2
4,O=C(NCCc1cccc(C(F)(F)F)c1)C1CCC(=O)N(Cc2ccc(Cl)cc2)C1 (stereo not drawn),-59
5,Cc1cc(Br)ccc1NC(=O)c1ccc(-n2cncn2)c([N+](=O)[O-])c1,12.3
6,O=C(COc1ccc(Cl)cc1)N1CCN(C2CCCC2)CC1.O=C(O)C(=O)O,-83.2
7,C/C(=N\NC(=O)c1ccco1)c1cc2ccccc2o1,-9.09
8,COc1ccc(N2CC(C(=O)Nc3c(C(N)=O)oc4ccccc34)CC2=O)cc1 (stereo not drawn),-15
9,O=C1NC(=O)N(c2ccccc2)C(=O)/C1=C/c1coc2ccc(O)cc2c1=O,-6.18
10,COc1cc(NC(=O)c2cccnc2SC)cc(OC)c1,10.2
11,O=C(COc1ccccc1)NCC(=O)N1CCCCCC1,7.21
12,Cc1ccc(-n2nnnc2SCC(=O)NCCC2=CCCCC2)c(C)c1,-13.1
13,C[C@H](NC(=O)c1ccco1)C(=O)NC1CCCCCC1,-0.515
14,CC(C)=CCCC(C)NC(=O)NC1CCCCC1 (stereo not drawn),-3.64
15,CC1=C(/C=C/c2ccccc2)CCN(C)C1.Cl,-24.6
16,c1ccc(Nc2nc(N3CCCC3)nc(N3CCCC3)n2)cc1,13.1
17,CCOC(=O)C(=O)Nc1nc(-c2ccccc2)c(-c2ccccc2)o1,-32.1
18,O=C(Nc1ccc(S(=O)(=O)N2CCCCCC2)cc1)c1ccc(Br)o1,-14.5
19,Cc1ccc(NC(=O)CN2CCCN(S(=O)(=O)c3ccc(Br)s3)CC2)cc1,-50.1

row,SMILES,"hERG current change (%, negative = inhibition) at 10uM [%]"
1,Cc1ccc(-c2nc3ccccc3c(C(=O)NCc3cccs3)c2C)cc1,-5.33
2,CCc1ccccc1NC(=O)CSc1n[nH]c(C)c1[N+](=O)[O-],-8.12
3,O=C(c1cc2ccccc2o1)N1CCCC1,10.8
4,CCCn1c(=N)n(CC(O)c2ccco2)c2ccccc21.Cl (stereo not drawn),-43.8
5,OCCCc1nc2ccccc2n1CCCCOc1ccccc1,-57.2
6,CCN(CC)C(=O)CN(C#N)c1nc(C)cc(C)n1,19.4
7,O=C(/C=C/c1c(F)cccc1Cl)c1ccc(O)cc1,1.1
8,Cc1ccc(C)c(N(C)S(=O)(=O)c2cccc3nsnc23)c1,-18.4
9,CC(=O)c1cn(C)c(=O)n(C)c1=O,4.7
10,CCC1CCCCN1CCn1c(=S)[nH]c2cc(OC)c(OC)cc2c1=O (stereo not drawn),-25.4
11,O=C(NCc1ccc(F)cc1)C(c1ccccc1)c1ccccc1,4.43
12,Br.CCCN1CCc2cc(O)cc3c2[C@H]1Cc1ccc(O)c(O)c1-3.O,-57.8
13,Cc1oc(-c2cccc(Cl)c2)nc1CN1CCC(C(=O)NCCCN2CC(C)CC(C)C2)CC1 (stereo not drawn),-21.4
14,COc1ccccc1C(=O)N/N=C/C(C)=C/c1ccccc1,-73.8
15,O=C(C1CC1)N1c2ccccc2Sc2ccccc21,7.2
16,Cc1ccc(-c2csc(=S)n2CC(=O)OCC(=O)NC(C)C(C)C)cc1 (stereo not drawn),3.12
17,Cl.NC(=NCCc1ccccc1)NC(=O)c1cc(Cl)ccc1O,-2.39
18,Cl.O=C(CCN1CCOCC1)c1ccc(Br)cc1,25.2
19,CN1C(=O)C(=Cc2ccc(N3CCOCC3)c([N+](=O)[O-])c2)C(=O)N(C)C1=O,11.4

row,SMILES,"hERG current change (%, negative = inhibition) at 10uM [%]"
1,O=C1CC(c2ccc(F)cc2)CC2=C1C=Nc1ccccc1N2 (stereo not drawn),-72.8
2,CCOC(=O)Nc1cc(C)ccc1OC,11.2
3,Cc1cc(N2CCN(Cc3nc(-c4ccc(F)cc4)oc3C)CC2)cc(C)n1,-53.8
4,Cc1cc(C)nc(N(C#N)CC(=O)N2CCC(C(N)=O)CC2)n1,20.1
5,Cc1ccc(NC(=O)c2cc([N+](=O)[O-])ccc2Cl)c(O)c1,-4.12
6,CC(C)=NN1C(c2nonc2N)=NOC1(C)C,6.47
7,COc1ccc(-c2oc(=O)c3cc(OC)c(OC)cc3c2C(F)(F)F)cc1,23.7
8,COc1ccc(-n2cc(CN(C)C3CCOCC3)c(-c3cccc(F)c3)n2)cc1,-29.1
9,FC(F)(F)c1ccc2c(c1)n(Cc1ccccc1)c1[n+]2CCCCC1.[Cl-],-24
10,COCc1cc(=O)[nH]c(Nc2nc(C)c3ccccc3n2)n1,-8.74
11,CCC(CC)CN1C(Nc2ccccc2)=NC[C@@H]1CC(C)C,-58.2
12,CC(=O)Oc1ccc(/C=C(\NC(=O)c2ccco2)C(=O)NCc2ccco2)cc1,-52
13,Cc1ccccc1CC(=O)NCc1cccnc1,10.8
14,O=C(NC1CC1)C1=C[C@@H](c2ccccc2)C[C@@H](OCc2ccc(CO)cc2)O1,-38.3
15,O=C(CSc1nc2cc(Cl)ccc2c(=O)n1Cc1ccco1)Nc1ccc(S(=O)(=O)N2CCOCC2)cc1,-13.6
16,O=c1c(C=NCCCO)c(-c2ccccc2)[nH]n1-c1nc2ccccc2s1,-72.6
17,O=C1CCc2cc(S(=O)(=O)NCc3ccccc3Cl)ccc2N1,-23.4
18,CN(Cc1ccccc1)C(=O)c1c[nH]c2ccc(S(=O)(=O)N3CCOCC3)cc2c1=O,3.03
19,CCOC(=O)c1cnc2ccc(OCC)cc2c1N1CCN(c2ccccc2OC)CC1,-5.78
